# Source: PubChem (several laboratories)
# Shown are actives, neighbours in structure and some others; about 3.2% of the full set was active somewhere.
# HDAC3 inh = human HDAC3 inhibition; AID 2718; inhibition, % at 8.3 µM; recombinant HDAC3, fluorogenic peptide/trypsin coupled, fluorescence; O15379; 0.15% of 320,000 active; in the data active = inhibition above about 26%, passing the limit was not always enough
# Target sequence (O15379 whole entry, looked up): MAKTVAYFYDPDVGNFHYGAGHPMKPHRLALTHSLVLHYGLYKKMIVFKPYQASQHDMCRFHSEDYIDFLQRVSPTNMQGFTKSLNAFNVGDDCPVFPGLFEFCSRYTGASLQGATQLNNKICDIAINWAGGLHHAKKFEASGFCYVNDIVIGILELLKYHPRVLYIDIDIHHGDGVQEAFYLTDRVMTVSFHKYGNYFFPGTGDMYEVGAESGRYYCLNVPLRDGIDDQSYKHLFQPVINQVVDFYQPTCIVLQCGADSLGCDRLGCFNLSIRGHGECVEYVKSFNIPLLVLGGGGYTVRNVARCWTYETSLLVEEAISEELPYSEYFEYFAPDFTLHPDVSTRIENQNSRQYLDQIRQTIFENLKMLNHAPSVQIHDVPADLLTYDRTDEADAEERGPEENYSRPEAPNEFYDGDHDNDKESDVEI
# TMEM16A act = activates or potentiates the mouse TMEM16A chloride channel; Q8BHY3; HEK293 TMEM16A/YFP-H148Q/I152L, iodide quench fluorescence; active compounds read low; B-score at 10 µM; 0.3% of 340,000 active;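 active = fluorescence-ratio B-score plate-corrected deviation score at least 3 library SD below zero, with starting fluorescence score within 5 deviations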;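 note: channel opened by trigger with iodide after compound preincubation; score built on the fluorescence ratio of max minus min over baseline; more negative score means more quench and so TMEM16A activation or potentiation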
# CHT inh = inhibits the human high affinity choline transporter; Q9GZV3; CHT-expressing cells, membrane potential dye, choline response; active compounds read low; B-score at 10 µM; 0.86% of 310,000 active; AID 488975;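 active = B-score over 3 SD under the library average, and starting fluorescence ratio not unusually high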;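 note: choline stimulus applied at its EC90 after an EC20 pre-addition; B-score computed on integrated fluorescence ratio after choline addition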
# TMEM16A inh = blocks the mouse calcium-activated chloride channel TMEM16A; normalized B-score (activity score, 25-100; higher = stronger inhibition) at 10 µM; AID 588511; 1.2% of 310,000 active; Q8BHY3; HEK293 TMEM16A/YFP iodide influx fluorescence, ionomycin;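 active = ratio plate-corrected score three or more library SD toward inhibition, starting fluorescence score within five deviations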;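 note: score derived from kinetic fluorescence span divided by baseline fluorescence per well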
# CHT PAM = allosteric activators of human choline transporter CHT; 0.49% of 310,000 active; CHT-expressing cells, membrane potential dye, choline EC20; active compounds read high; LV-AA mutant CHT in HEK293 cells; Q9GZV3; B-score at 10 µM;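 active = initial fluorescence not abnormally high and integrated response B-score, plate-corrected, over 3 SD above library mean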
# PHOSPHO1 inh = PHOSPHO1 (human) inhibition. Q8TCT1. 1.1% of 290,000 active. inhibition, % at 13.3 µM. recombinant PHOSPHO1, absorbance phosphatase assay; in the data active = inhibition above about 60%
# CHT activ conf = confirmation of human choline transporter (CHT) activators. CHT-expressing cells, membrane potential dye fluorescence (FDSS); % of choline EC20–EC90 response window; HEK293 expressing CHT LV-AA mutant; choline added at its EC20. shares compounds with CHT PAM. 91% of 2,500 active. activation, % at 10 µM;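 active = primary screen active, with duplicate mean activation above negative control mean plus 3 SD, cut at about 11% in these data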
# HEK293 MP dye = activity in parental HEK293 cells lacking CHT; shares compounds with CHT PAM; membrane potential dye fluorescence (FDSS); measured after EC20 choline addition; ratio readout change at 10 µM, hits read low; 62% of 2,500 active;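 active = duplicate-averaged ratio beyond 3 SD from buffer wells, up or down, though filed actives are nearly all decreases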
# Numbers stand for hits; 0 = inactive; ? = inconclusive; - = no result shown.
SMILES,HDAC3 inh,TMEM16A act,CHT inh,TMEM16A inh,CHT PAM,PHOSPHO1 inh,CHT activ conf,HEK293 MP dye
COc1cc(C2=Nc3c(c(C)nn3-c3ccccc3)P(=O)(N3CCOCC3)O2)cc(OC)c1OC (centres undefined),0,0,0,0,0,0,-,-
Cc1ccc(-n2c(SCCN)nnc2-c2cccc(C)c2)cc1,0,0,0,0,0,0,17.4,0
CCOc1ccc(CNc2ccc3c(c2)nc(C)n3C)cc1,0,0,0,0,0,0,-,-
O=[N+]([O-])c1cc(Cl)cc(C2=NCCN2)c1,0,0,0,0,0,0,49,-55
c1ccc(-c2nc(NCc3ccco3)c3ccccc3n2)nc1,?,0,0,0,7.02,0,41.7,-46.3
O=C(c1ccco1)N1CCN(c2ccnc3cc(Cl)ccc23)CC1,0,0,0,0,0,0,20,-68
Fc1ccc(C(c2nnnn2Cc2ccco2)N2CCN(C3CCCCC3)CC2)cc1 (centres undefined),0,0,0,0,0,0,31,0
CN(Cc1ccc(F)cc1)C(=O)c1sccc1-c1ccccc1,0,0,0,0,6.7,0,37.4,0
Cc1cc(NCCCN2CCOCC2)n2nc(C)c(-c3ccc(F)cc3)c2n1,0,0,0,0,0,0,52,-65
O=[N+]([O-])c1ccc(CSc2nnc(Cc3ccccc3)n2-c2ccc(F)cc2)cc1,0,0,0,0,0,0,21,0
Cc1ccccc1SCC(=O)Nc1cc(C(F)(F)F)ccc1N1CCOCC1,0,0,0,100,0,-,36,0
O=C(C1CC1)N1CCN(c2ccnc3cc(Cl)ccc23)CC1,0,0,0,0,7.3,0,65,-67
COc1ccc(/C=N/Nc2ccccn2)cc1OC,0,0,0,0,0,0,41.5,-42.6
Cc1ccccc1CN(C)CC(=O)Nc1ccccc1Oc1ccccc1,0,0,0,0,0,0,-,-
c1coc(CNc2nc(N3CCCCC3)nc3ccccc23)c1,0,-,0,0,0,0,13.5,0
CCOc1ccc(C(=O)N/N=C/c2ccc(-c3ccc(S(=O)(=O)Nc4ncccn4)cc3)o2)cc1,0,0,0,0,0,0,-,-
O=S(=O)(c1cccc(-c2csc(N/N=C/c3ccco3)n2)c1)N1CCOCC1,0,0,0,0,0,0,-,-
CCN1CCN(c2c(Cl)cccc2NC(=O)c2ccco2)CC1,0,0,0,0,7.57,0,54.4,-33.1
Fc1ccccc1OCCCCSc1ncccn1,0,0,0,0,0,0,-,-
O=C(Cc1cccs1)Nc1nnc(SCc2ccc(C(F)(F)F)cc2)s1,0,0,0,0,0,0,-,-
Cc1cc(C)n2cc(CSCc3ccccc3)nc2n1,0,0,0,0,0,0,-,-
Cc1cccc(-c2cc3nc(C)cc(NCCCN(C)C)n3n2)c1,0,-,0,0,0,0,32.5,-61.6
Cc1cccc(-c2nnc(SCC#N)n2-c2ccccc2)c1,0,0,0,0,0,0,-,-
Cc1c(CCOC(=O)CC23CC4CC(CC(C4)C2)C3)sc[n+]1CC(=O)c1ccc(Br)cc1,0,0,0,0,0,0,28,-25
CNC(=S)NNC(=O)c1sccc1OCc1ccc(Cl)cc1Cl,0,0,0,0,0,0,-,-
Cc1ccc(-c2nnc(N3CCOCC3)c3ccccc23)cc1S(=O)(=O)N(C)C,-,-,-,-,-,0,-,-
Cn1c(=O)c(=O)n(C)c2cc(N3CCCC3)c(NS(=O)(=O)c3ccc(Cl)cc3)cc21,0,0,0,0,6.62,0,55.3,-55
COc1ccc(C2=Nn3c([n+](C)c4ccccc43)SC2)cc1,31,0,0,0,11,0,57,-48
COc1cc(/C=C2/C(=N)N3C(=NC2=O)SN=C3S(C)(=O)=O)ccc1OC(=O)c1ccco1,0,0,0,0,0,0,-,-
